In PubChem BioAssay (NCATS):
Results filed as inconclusive are left out. The source made the active and inactive calls. Calls come from the whole dose curve; as a rule, active = well fitted curve in the direction sought with a large enough effect; inconclusive = small, poorly fitted or top-dose-only effect, or another doubt; inactive = no such curve, though single readings can be large; an effect the other way counts as inactive or inconclusive.

Assays:
[1] = molecular target: ATP-dependent 6-phosphofructokinase (Trypanosoma brucei brucei) (UniProt O15648); assay: qHTS Assay to Find Inhibitors of T. brucei phosphofructokinase: hit validation (AID 492961);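 note: luminescence reports ADP formed as PFK phosphorylates fructose-6-phosphate with ATP; % is set by controls: 0 for no effect and ±100 for the full control effect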
Chain of ATP-dependent 6-phosphofructokinase (Trypanosoma brucei brucei) (O15648 whole entry, looked up): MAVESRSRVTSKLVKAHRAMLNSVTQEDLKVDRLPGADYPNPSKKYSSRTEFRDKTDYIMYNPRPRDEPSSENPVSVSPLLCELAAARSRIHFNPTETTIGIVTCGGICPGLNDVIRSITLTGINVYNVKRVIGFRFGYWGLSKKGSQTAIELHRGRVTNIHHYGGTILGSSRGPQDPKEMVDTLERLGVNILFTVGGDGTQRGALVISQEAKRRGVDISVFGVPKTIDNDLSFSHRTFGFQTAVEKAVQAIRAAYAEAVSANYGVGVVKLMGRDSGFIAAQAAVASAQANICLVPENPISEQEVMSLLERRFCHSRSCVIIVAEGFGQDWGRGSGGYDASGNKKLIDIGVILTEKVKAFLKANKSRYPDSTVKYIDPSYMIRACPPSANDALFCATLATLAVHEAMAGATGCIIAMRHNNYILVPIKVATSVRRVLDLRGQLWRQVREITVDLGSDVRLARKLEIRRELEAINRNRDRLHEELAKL
Outline: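 PFK 1.25 nM, F6P 0.5 mM, ATP 0.1 mM, MgCl2 5 mM, 0.1 M TEA pH 8.0, Tween20 0.01%, BSA 0.1%; 45 min RT. ADP-Glo two-step detection, luminescence. qHTS titration; curve fitting with curve-class categorization.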

[2] = qHTS profiling for inhibitors of Plasmodium falciparum proliferation (AID 504749); note: potency is the fitted concentration of half-maximal effect;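 for activity, negative = inhibition: 0% = DMSO vehicle and full inhibition = artemisinin control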; for all read-outs here: nearly all actives have a fitted effect of over 60% in size; details: P. falciparum in erythrocytes, SYBR Green DNA, 72 h; for activity, negative = inhibition: at 28.7 µM (top of the series)
Outline: (§1)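 Fluorescence of SYBR Green-bound parasite DNA, read at 485/535 nm, served as the growth measure. Infected erythrocytes were cultured with compound 72 h; artemisinin (0.29 uM) and DMSO wells defined the normalization range.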

3D7 = assay: as above; details: P. falciparum in erythrocytes, SYBR Green DNA, 72 h; series mostly up to 28.7 µM
Outline: as §1

ATS189 = assay: as above; details: P. falciparum in erythrocytes, SYBR Green DNA, 72 h; series mostly up to 28.7 µM
Outline: as §1

ATS95 = assay: as above; details: P. falciparum in erythrocytes, SYBR Green DNA, 72 h; series mostly up to 28.7 µM
Outline: as §1

C2A = assay: as above; details: P. falciparum in erythrocytes, SYBR Green DNA, 72 h; series mostly up to 28.7 µM
Outline: as §1

CP185 = assay: as above; details: P. falciparum in erythrocytes, SYBR Green DNA, 72 h; series mostly up to 28.7 µM
Outline: as §1

CP191 = assay: as above; details: P. falciparum in erythrocytes, SYBR Green DNA, 72 h; series mostly up to 28.7 µM
Outline: as §1

CP217 = assay: as above; details: P. falciparum in erythrocytes, SYBR Green DNA, 72 h; series mostly up to 28.7 µM
Outline: as §1

CP238 = assay: as above; details: P. falciparum in erythrocytes, SYBR Green DNA, 72 h; series mostly up to 28.7 µM
Outline: as §1

CP250 = assay: as above; details: P. falciparum in erythrocytes, SYBR Green DNA, 72 h; series mostly up to 28.7 µM
Outline: as §1

CP252 = assay: as above; details: P. falciparum in erythrocytes, SYBR Green DNA, 72 h; series mostly up to 28.7 µM
Outline: as §1

CP256 = assay: as above; details: P. falciparum in erythrocytes, SYBR Green DNA, 72 h; series mostly up to 28.7 µM
Outline: as §1

CP262 = assay: as above; details: P. falciparum in erythrocytes, SYBR Green DNA, 72 h; series mostly up to 28.7 µM
Outline: as §1

CP265 = assay: as above; details: P. falciparum in erythrocytes, SYBR Green DNA, 72 h; series mostly up to 28.7 µM
Outline: as §1

CP286 = assay: as above; details: P. falciparum in erythrocytes, SYBR Green DNA, 72 h; series mostly up to 28.7 µM
Outline: as §1

DFO2036 = assay: as above; details: P. falciparum in erythrocytes, SYBR Green DNA, 72 h; series mostly up to 28.7 µM
Outline: as §1

Dd2 = assay: as above; details: P. falciparum in erythrocytes, SYBR Green DNA, 72 h; series mostly up to 28.7 µM
Outline: as §1

HB3 = assay: as above; details: P. falciparum in erythrocytes, SYBR Green DNA, 72 h; series mostly up to 28.7 µM
Outline: as §1

P94_40 = assay: as above; details: P. falciparum in erythrocytes, SYBR Green DNA, 72 h; series mostly up to 28.7 µM
Outline: as §1

OCC(CO)NC1C[C@](O)(CO)[C@@H](O)[C@H](O)[C@H]1O (stereo partly specified)
inactive: Potency [1] | activity, negative = inhibition ([2]; parasite line A) 8.78% | activity, negative = inhibition ([2]; parasite line B) 9.25% | Potency (3D7) | Potency (ATS189) | Potency (ATS95) | Potency (C2A) | Potency (CP185) | Potency (CP191) | Potency (CP217) | Potency (CP238) | Potency (CP250) | Potency (CP252) | Potency (CP256) | Potency (CP262) | Potency (CP265) | Potency (CP286) | Potency (DFO2036) | Potency (Dd2) | Potency (HB3) | Potency (P94_40)

CC(CN1CC(=O)NC(=O)C1)N1CC(=O)NC(=O)C1 (stereo unspecified)
inactive: Potency [1] | activity, negative = inhibition ([2]; parasite line A) 1.79% | activity, negative = inhibition ([2]; parasite line B) 0.945% | Potency (3D7) | Potency (ATS189) | Potency (ATS95) | Potency (C2A) | Potency (CP185) | Potency (CP191) | Potency (CP217) | Potency (CP238) | Potency (CP250) | Potency (CP252) | Potency (CP256) | Potency (CP262) | Potency (CP265) | Potency (CP286) | Potency (DFO2036) | Potency (Dd2) | Potency (HB3) | Potency (P94_40)

Cc1onc(-c2c(F)cccc2Cl)c1C(=O)NC1C(=O)N2C1SC(C)(C)C2C(=O)O (stereo unspecified)
inactive: Potency [1] | activity, negative = inhibition ([2]; parasite line A) 3.14% | activity, negative = inhibition ([2]; parasite line B) -4.31% | Potency (3D7) | Potency (ATS189) | Potency (ATS95) | Potency (C2A) | Potency (CP185) | Potency (CP191) | Potency (CP217) | Potency (CP238) | Potency (CP250) | Potency (CP252) | Potency (CP256) | Potency (CP262) | Potency (CP265) | Potency (CP286) | Potency (DFO2036) | Potency (Dd2) | Potency (HB3) | Potency (P94_40)

CCCC(=O)Nc1c(I)cc(I)c(C[C@H](CC)C(=O)O)c1I
inactive: Potency [1] | activity, negative = inhibition ([2]; parasite line A) 2.81% | activity, negative = inhibition ([2]; parasite line B) -1.24% | Potency (3D7) | Potency (ATS189) | Potency (ATS95) | Potency (C2A) | Potency (CP185) | Potency (CP191) | Potency (CP217) | Potency (CP238) | Potency (CP250) | Potency (CP252) | Potency (CP256) | Potency (CP262) | Potency (CP265) | Potency (CP286) | Potency (DFO2036) | Potency (Dd2) | Potency (HB3) | Potency (P94_40)

CCC(C(=O)C(C)C(O)C(C)CCc1ccc(C)c(O)c1C(=O)O)C1OC(CC)(C2CC[C@@](O)(CC)C(C)O2)CC1C (stereo partly specified)
active: Potency ([2]; parasite line A) 794 nM | Potency ([2]; parasite line B) 1120 nM | Potency (3D7) 447 nM | Potency (ATS189) 1260 nM | Potency (ATS95) 891 nM | Potency (C2A) 794 nM | Potency (CP185) 1120 nM | Potency (CP191) 708 nM | Potency (CP217) 1000 nM | Potency (CP238) 1000 nM | Potency (CP250) 1000 nM | Potency (CP252) 794 nM | Potency (CP256) 1000 nM | Potency (CP262) 953 nM | Potency (CP265) 891 nM | Potency (CP286) 631 nM | Potency (DFO2036) 1000 nM | Potency (Dd2) 794 nM | Potency (HB3) 631 nM | Potency (P94_40) 316 nM
inactive: Potency [1]

C[S+](C)CC[C@H](N)C(=O)O
inactive: Potency [1] | activity, negative = inhibition ([2]; parasite line A) 2.14% | activity, negative = inhibition ([2]; parasite line B) 12.4% | Potency (3D7) | Potency (ATS189) | Potency (ATS95) | Potency (C2A) | Potency (CP185) | Potency (CP191) | Potency (CP217) | Potency (CP238) | Potency (CP250) | Potency (CP252) | Potency (CP256) | Potency (CP262) | Potency (CP265) | Potency (CP286) | Potency (DFO2036) | Potency (Dd2) | Potency (HB3) | Potency (P94_40)

CCCCCOC(=O)Nc1nc(=O)n(C2O[C@H](C)[C@@H](O)[C@@H]2O)cc1F (stereo partly specified)
inactive: Potency [1] | activity, negative = inhibition ([2]; parasite line A) -10.4% | activity, negative = inhibition ([2]; parasite line B) 12.5% | Potency (3D7) | Potency (ATS189) | Potency (ATS95) | Potency (C2A) | Potency (CP185) | Potency (CP217) | Potency (CP238) | Potency (CP250) | Potency (CP252) | Potency (CP262) | Potency (CP265) | Potency (CP286) | Potency (DFO2036) | Potency (Dd2) | Potency (HB3) | Potency (P94_40)
active: Potency (CP191) 8910 nM
